# Screening data deposited in PubChem BioAssay by Broad Institute.
# In the library only some 2.8% were active in any assay of this set; here they are far more common.
# c-Myc SMM: binds human c-Myc on microarray. hit rate 1.5% among 17,000. calls only. small molecule microarray, His-c-Myc binding, anti-His fluorescence. P01106;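 active = spot fluorescence over background with P-value below 7% in all four replicate spots, showing protein binding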;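 note: score is binary with 100 for all four spots passing and 0 otherwise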
# NFkB binder: NF-kappa-B p105 (human) binding; P19838; calls only; Small molecule microarray, anti-His fluorescence binding; hit rate 1.3% among 17,000; AID 624139;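 active = spot fluorescence over background significantly raised, with a chance value under 7% in all four replicate spots of the compound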;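 note: probe protein is his-tagged human p50 processed subunit at 1 µg/ml; raw spot fluorescence signals with no normalization applied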
# STAT3 binder: binds human STAT3 on microarray; Small molecule microarray, His-STAT3 binding, anti-His fluorescence; calls only; hit rate 0.2% among 17,000;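 active = compounds whose four printed spots each show fluorescence over background unusually high for their array block, chance value under 7%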
# Target sequence (P40763 whole entry, looked up): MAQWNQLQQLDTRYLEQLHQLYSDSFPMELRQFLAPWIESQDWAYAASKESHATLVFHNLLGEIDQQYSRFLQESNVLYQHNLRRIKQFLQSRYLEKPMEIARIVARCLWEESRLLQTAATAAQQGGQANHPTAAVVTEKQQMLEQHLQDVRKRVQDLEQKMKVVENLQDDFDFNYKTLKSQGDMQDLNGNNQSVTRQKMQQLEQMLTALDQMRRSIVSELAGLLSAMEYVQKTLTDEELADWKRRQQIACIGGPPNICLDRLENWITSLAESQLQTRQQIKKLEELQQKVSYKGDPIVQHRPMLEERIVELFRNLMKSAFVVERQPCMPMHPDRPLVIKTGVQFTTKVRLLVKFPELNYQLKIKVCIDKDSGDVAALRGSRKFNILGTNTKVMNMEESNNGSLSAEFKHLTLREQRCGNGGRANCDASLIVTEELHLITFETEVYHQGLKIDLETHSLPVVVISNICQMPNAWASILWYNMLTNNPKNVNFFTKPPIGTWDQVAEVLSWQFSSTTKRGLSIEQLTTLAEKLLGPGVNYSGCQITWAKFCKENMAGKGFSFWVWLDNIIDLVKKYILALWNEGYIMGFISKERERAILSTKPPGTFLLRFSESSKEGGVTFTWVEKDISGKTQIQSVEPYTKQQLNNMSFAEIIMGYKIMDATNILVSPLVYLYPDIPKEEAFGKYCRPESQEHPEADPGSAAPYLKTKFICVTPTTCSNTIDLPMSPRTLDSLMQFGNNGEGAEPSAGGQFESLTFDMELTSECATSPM
# p53 PUMA act: re-activators of the mutant p53 pathway. SW480 PUMA-promoter luciferase, p53 mutant reactivation. activation, % at 9.98 µM. hit rate 1.5% among 28,000. AID 624151; in the data active = activation above about 52%
# mut p53 SMM: mutant p53 (human) binding. small molecule microarray binding, anti-GST fluorescence. calls only. hit rate 0.4% among 17,000;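 active = compounds whose four printed spots each glow above background more than chance allows, each with a p-value under 7%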
# * = called active by the depositor; i = inactive; / = no result shown; + = active, no number.
SMILES,c-Myc SMM,NFkB binder,STAT3 binder,p53 PUMA act,mut p53 SMM
CC(C)NC(=O)N(C)C[C@H]1OCCCC[C@H](C)Oc2ccc(NC(=O)CCC(F)(F)F)cc2C(=O)N([C@H](C)CO)C[C@@H]1C,+,+,i,17,i
COC(=O)c1nnn(CC(=O)N(Cc2ccccc2)c2ccc(Br)cc2)c1C(=O)OC,/,/,/,18,/
COc1cc2c(cc1O)CCC1C2CCC2(C)C(O)CCC12 (stereo not given),i,i,i,-29,i
Cn1c(=O)c2c(nc(Sc3nnc(N)s3)n2C)n(C)c1=O,/,/,/,-2,/
Cc1ccc(OCCCn2c(CO)nc3ccccc32)cc1,/,/,/,63*,/
CCOc1ccc(OCC(=O)Nc2ccc(C)cc2[N+](=O)[O-])cc1,/,/,/,32,/
O=C(CC1c2ccccc2Oc2ccccc21)NCCOc1ccccc1Cl,/,/,/,6,/
O=C1O[C@@H](c2ccccc2)[C@@H](c2ccccc2)N2[C@@H](c3ccc(O)cc3)[C@]3(C(=O)Nc4ccc(C#CCCO)cc43)[C@@H](C(=O)N3CCCCCCC3)[C@H]12,i,i,i,/,i
O=C(O)COc1cccc(-c2nc3ccccc3s2)c1,/,/,/,-43,/
CC1(C)CC[C@]2(C(=O)O)CC[C@]3(C)C(=CCC4[C@@]5(C)CC[C@H](O[C@@H]6OC[C@H](O)[C@H](O)[C@H]6O)[C@@](C)(CO)C5CC[C@]43C)C2C1 (stereo not given in full),i,+,i,-38,i
CCc1ccc(OCC(=O)Nc2ccc(C)cc2[N+](=O)[O-])cc1,/,/,/,66*,/
O=C(COc1cc(Cl)c(Cl)cc1Cl)Nc1cccnc1,/,/,/,117*,/
CC(C)(C)c1ccc(OCC(=O)Nc2cccnc2)c(Br)c1,/,/,/,70*,/
Cn1c(CN2CCOCC2)nnc1SCC(=O)Nc1cc(C(F)(F)F)ccc1Cl,/,/,/,-1,/
N#CC1=C(SCC(=O)Nc2ccccc2C(=O)c2ccccc2)NC(=O)CC1c1ccccc1F (stereo not given),/,/,/,2,/
CCc1ccc(OCCSc2nc(C)cc(=O)[nH]2)cc1,/,/,/,59*,/
NC(=O)CSc1nnc(-c2cccnc2)s1,/,/,/,10,/
Cc1ccc([N+](=O)[O-])c(OCCCSc2ncccn2)c1,/,/,/,67*,/
O=C(CCCN1C(=O)c2ccccc2C1=O)Nc1ccc(Nc2ccccc2)cc1,/,/,/,55*,/
CC(C)NC(=O)Nc1ccc2c(c1)C(=O)N([C@H](C)CO)C[C@H](C)[C@@H](CN(C)S(=O)(=O)c1ccccc1)OCCCC[C@H](C)O2,i,i,i,9,i
CC(C)=CCc1cc2c(c(CC=C(C)C)c1O)O[C@H](c1ccc(O)cc1)[C@@H](O)C2=O,i,i,i,7,i
Cc1cc(Cl)cc(Br)c1OCCCSc1ncccn1,/,/,/,132*,/
O=C(COc1ccc(Br)cc1)Nc1cccc(-c2nc3ccccc3o2)c1,i,i,i,74*,i
COc1ccc2[nH]c3c(OC)ncnc3c2c1,/,/,/,81*,/
O=C(c1ccc([N+](=O)[O-])cc1)n1nc(-c2ccc(Cl)cc2)nc1NCc1ccco1,/,/,/,128*,/
SMILES,c-Myc SMM,NFkB binder,STAT3 binder,p53 PUMA act,mut p53 SMM
CCCCOC(=O)c1cc2c(cn1)[nH]c1ccccc12,/,/,/,71*,/
Cc1cnn(CCCNC(=O)c2cc(-c3cccnc3)nc3ccc(Cl)cc23)c1,i,i,i,-21,i
Cc1ccc(F)cc1N1C(=O)COCC1=O,/,/,/,-14,/
COc1c(O)ccc2c1C(=O)c1c(O)cc(C)cc1C2[C@@H]1O[C@H](CO)[C@@H](O)[C@H](O)[C@H]1O (stereo not given in full),i,i,i,-3,i
COc1ccccc1OCC(=O)Nc1cccc(-c2nc3ccccc3s2)c1,/,/,/,67*,/
COc1ccc(OCC(=O)Nc2ccc(-c3nc4ccccc4s3)c(Cl)c2)cc1,i,i,i,-10,i
COC(=O)c1ccccc1NC(=O)C1CC(c2cc(Cl)c(OC)cc2OC)=NO1 (stereo not given),/,/,/,18,/
C[C@@H]1CN([C@H](C)CO)C(=O)c2cc(NC(=O)CCC(F)(F)F)ccc2O[C@@H](C)CCCCO[C@H]1CN(C)C(=O)CCC(F)(F)F,+,+,i,2,i
Cc1ccc(S(=O)(=O)Nc2ccccc2-c2nc3ccccc3c(=O)o2)cc1,i,i,i,2,i
Cc1cccc(OCC(=O)Nc2cccc(-c3nc4ccccc4s3)c2)c1,/,/,/,59*,/
